Key:
pT7_6His-AlfaTag-HOXD13 = pT7_6His-AlfaTag-HOXD13 (human, UniProt P35453 263-343); assay: PADIT-seq; details: dsDNA, one strand shown
pT7_6His-AlfaTag-ZIF268 = pT7_6His-AlfaTag-ZIF268 (human, UniProt P18146 335-423); assay: PADIT-seq; details: dsDNA, one strand shown

Sequence of pT7_6His-AlfaTag-HOXD13 (P35453 263-343): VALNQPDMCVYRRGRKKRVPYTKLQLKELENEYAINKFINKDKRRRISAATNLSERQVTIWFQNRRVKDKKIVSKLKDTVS

Sequence | binding signal (pT7_6His-AlfaTag-HOXD13) [log2FC] | binding signal (pT7_6His-AlfaTag-ZIF268) [log2FC]
CTCGAGGATATCAAGATCTGGCCTCGGCCTTTTAAAAGGAACCTCTAGCTAGCCGACTCACTATAGGGATAATCGCCCTGAGCAAAGACC | 2.5 ± 0.0673 | 0.098 ± 0.0706
CTCGAGGATATCAAGATCTGGCCTCGGCGTTTTAGCCGGAACCTCTAGCTAGCCGACTCACTATAGGGATAATCGCCCTGAGCAAAGACC | -0.579 ± 0.147 | 0.0458 ± 0.125
CTCGAGGATATCAAGATCTGGCCTCGGCGCATGGGCGGGAACCTCTAGCTAGCCGACTCACTATAGGGATAATCGCCCTGAGCAAAGACC | -0.757 ± 0.112 | 0.51 ± 0.0916
CTCGAGGATATCAAGATCTGGCCTCGGCAAACTAAAAGGAACCTCTAGCTAGCCGACTCACTATAGGGATAATCGCCCTGAGCAAAGACC | -0.484 ± 0.203 | 0.0456 ± 0.191
CTCGAGGATATCAAGATCTGGCCTCGGCTTATGGGCGGGAACCTCTAGCTAGCCGACTCACTATAGGGATAATCGCCCTGAGCAAAGACC | 1.03 ± 0.0902 | 0.0657 ± 0.0898
CTCGAGGATATCAAGATCTGGCCTCGGCGCGTGGAATGGAACCTCTAGCTAGCCGACTCACTATAGGGATAATCGCCCTGAGCAAAGACC | -0.959 ± 0.133 | 0.0778 ± 0.106
CTCGAGGATATCAAGATCTGGCCTCGGCATTTTAGGGGGAACCTCTAGCTAGCCGACTCACTATAGGGATAATCGCCCTGAGCAAAGACC | 1.57 ± 0.105 | 0.0683 ± 0.108
CTCGAGGATATCAAGATCTGGCCTCGGCATCCCACGCGGAACCTCTAGCTAGCCGACTCACTATAGGGATAATCGCCCTGAGCAAAGACC | -0.991 ± 0.113 | 0.41 ± 0.087
CTCGAGGATATCAAGATCTGGCCTCGGCGTTTTAACGGGAACCTCTAGCTAGCCGACTCACTATAGGGATAATCGCCCTGAGCAAAGACC | 1.81 ± 0.0879 | 0.0881 ± 0.0918

— article doi:10.1101/2024.03.05.583629
